Each structure is given as a SMILES string. The campaign covered roughly 370,000 compounds. About 3,000 (0.81%) were called active.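 How the source made its calls: active means activity above about 14% (limit read from the data; passing the limit was not always enough); inactive means the rest.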 The entries come from a sample that favours actives as a whole.

The source of these data is PubChem BioAssay AID1259318 (Sanford-Burnham Center for Chemical Genomics, 2017).

Nuclear receptor subfamily 1 group D member 1 (Homo sapiens), sequence (P20393 whole entry, looked up): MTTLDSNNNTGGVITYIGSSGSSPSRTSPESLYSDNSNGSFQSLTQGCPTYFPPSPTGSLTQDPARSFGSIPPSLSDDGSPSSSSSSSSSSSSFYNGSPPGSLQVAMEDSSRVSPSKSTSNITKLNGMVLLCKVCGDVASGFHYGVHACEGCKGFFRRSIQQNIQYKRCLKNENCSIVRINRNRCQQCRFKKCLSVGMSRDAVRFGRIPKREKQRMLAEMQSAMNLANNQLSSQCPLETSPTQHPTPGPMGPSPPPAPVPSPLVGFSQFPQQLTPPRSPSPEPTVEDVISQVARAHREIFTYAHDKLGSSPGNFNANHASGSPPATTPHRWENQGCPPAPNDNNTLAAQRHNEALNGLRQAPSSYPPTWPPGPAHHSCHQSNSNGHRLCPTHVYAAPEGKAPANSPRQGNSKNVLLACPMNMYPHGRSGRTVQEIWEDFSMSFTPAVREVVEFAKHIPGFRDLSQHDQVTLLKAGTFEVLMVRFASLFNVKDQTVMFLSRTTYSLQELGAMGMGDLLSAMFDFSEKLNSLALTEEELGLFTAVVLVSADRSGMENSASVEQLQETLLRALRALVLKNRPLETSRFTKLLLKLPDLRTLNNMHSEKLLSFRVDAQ

This experiment concerns the target Nuclear receptor subfamily 1 group D member 1 (Homo sapiens) (UniProt P20393). Briefly: modulators of Rev-erb alpha DNA binding, primary screen, biochemical, FITC-DNA, fluorescence polarization, uHTS (AID 1259318).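 Further: 0% = DMSO wells with 35 nM protein and 100% = DMSO wells with 750 nM protein.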 The note with it: Rev-erbα–FITC-DNA binding, 90 min, at 10 µM, hits give high values. (In general: Fluorescence polarisation rises when a labelled molecule tumbles more slowly, as on binding a larger partner.)
On to `O=C(CNC(=O)C12CC3CC(CC(C3)C1)C2)OCC(=O)N1CCCCC1`, for which the activity is -3.15% (inactive).
Next, `CC(C)(C)OC(=O)C[C@@H]1C/C=C\C[C@H](CC(=O)N[C@@H](CO)Cc2ccccc2)C(=O)N[C@H](Cc2ccccc2)COC1=O`: -3.46% (inactive).
Next, `Fc1c(F)c(C(F)(F)F)c(F)c(F)c1N1CCN(c2ccc3nnc(C(F)(F)F)n3n2)CC1`: 28.7% (active); `Cc1nc(N2CCC(C)CC2)c2c(C)c(C(=O)Nc3cc(F)ccc3C)sc2n1`: 15.7% (inactive).
In the case of `C[n+]1ccc(/C=C/c2c[nH]c3ccccc23)cc1`, the activity was 169% (active).
Next, `CCOC(=O)c1cc(-c2ccc(Cl)s2)nc2c1c(C)nn2C`: 11.4% (inactive); `COc1ccccc1N1CC(C(=O)Nc2ccc(S(=O)(=O)N3CCOCC3)cc2)CC1=O` (stereo not drawn): 2.07% (inactive).
Next, `COC(=O)/C(=C1\Oc2ccc(C(C)(C)C)cc2S1)C(F)(F)F`: 2.88% (inactive); `Cc1ccc(C(=O)Nc2nnc(-c3cccs3)s2)cc1C`: 22.5% (active).
In the case of `Cc1ccc(S(=O)(=O)N2[C@@H](Cc3ccccc3)CO[C@H]2CC(=O)OCc2ccccc2)cc1`, the activity was -1.88% (inactive).
On to `O=C(COc1ccccc1O)NC1CCCC1`, for which the activity was 2.25% (inactive).
Under `O=C(COC(=O)c1ccccc1SCC(=O)NC1CCCCC1)NC1CCCCC1` stands 70.3% (active).
Under `O=C(CSc1nc2[nH]c(=O)[nH]c(=O)c2s1)Nc1cccc(F)c1` stands -1.8% (inactive); under `COCCCNc1nc2ccccc2nc1NS(=O)(=O)c1ccc(F)cc1`, -2.18% (inactive).
As for `Cc1cccc(C)c1NC(=O)CSc1nc2c([nH]1)c(=O)n(C)c(=O)n2C`, the activity is 3.98% (inactive).
Next, `COCC(=O)N[C@@H]1C[C@@H]2O[C@@H](CO)CC[C@@H]2O[C@@H]1CCc1ccc(-c2ccccc2)cc1`: -1.13% (inactive); `O=C(COC(=O)c1cc([N+](=O)[O-])ccc1NCc1ccccc1)NC1CCCCC1`: -4.56% (inactive); `O=C1C(=O)N(Cc2ccc(-c3ccsc3)cc2)c2ccc(OC(F)(F)F)cc21`: -0.04% (inactive).
With `COc1cccc(CNC(=O)[C@H]2CCCN2C(=O)[C@H]2CCCN2C(=O)C2CCCCC2)c1`, the activity was 4.65% (inactive).
Next, `CC(C)CC(=O)N1CCN(Cc2ccccc2Br)CC1`: 1.77% (inactive); `CCCN1C(=O)C(NC(C)=O)c2cc(OC)ccc21` (stereo not drawn): 1.76% (inactive); `Cc1cc(=O)oc(C)c1C(=O)N1CCCCC1`: 20.1% (active).
Next, `COc1ccccc1NC(=O)c1cc(N2C(=O)C3C4CCC(C4)C3C2=O)ccc1Cl` (stereo not drawn): -4.24% (inactive).
`COc1cc(Cl)c(C)cc1NC(=O)COC(=O)c1cc(SC)ccc1Cl`: the activity is 35.7% (active).
For the compound `O=C1c2ccccc2C(Nc2ccc3c(c2)OCCO3)N1Cc1ccco1` (stereo not drawn), the activity was -1.18% (inactive).
Take `COC(=O)c1ccc(NC(=O)c2cc(Cl)ccc2OC)cc1`: the activity was 46.1% (active).
With `CC(C)CCSc1ncnc2c1oc1nc3c(cc12)COC(C)(C)C3`, the activity was 0.04% (inactive).
Take `O=S(=O)(c1cccs1)N1CCCc2nc(-c3ccc(Br)cc3)ccc21`: the activity is 1.38% (inactive).
For the compound `COCCSc1nnc(NC(=O)c2cc(OC)c(OC)cc2[N+](=O)[O-])s1`, the activity was 7.5% (inactive).
Next, `CCn1c(SCC(=O)Nc2cccc(F)c2)nnc1-c1cc2cc(Br)ccc2o1`: 56.3% (active).
With `Cc1[nH]c2ccccc2c1CC(=O)Nc1ccc(Nc2cccnc2)c(-c2cccc(Cl)c2)c1`, the activity is 3.32% (inactive).
Under `Cc1cc(Br)cn2c(Cc3ccccc3C(F)(F)F)c(C3CCCCC3)nc12` stands -1.46% (inactive); under `C=CCn1c(=NC(=O)c2ccc(S(=O)(=O)N3CCCC3)cc2)sc2cc(NC(C)=O)ccc21`, 51.5% (active); under `Nc1nc2c(ncn2[C@@H]2O[C@H](C(=O)N[C@H](Cc3ccccc3)C(=O)NCC3CCCCC3)[C@@H](O)[C@H]2O)c(=O)[nH]1`, 2.3% (inactive).
Under `Cc1ccc(S(=O)(=O)c2c[nH]c3ccc(Cl)cc3c2=O)cc1` stands 136% (active); under `Cc1cc(NC(=O)Cn2nc(C(F)(F)F)c3c2CCCC3)no1`, -1.28% (inactive).
Under `CCC(C)[C@H]1COCCS(=O)(=O)N1Cc1ccc(C)cc1` (stereo partly drawn) stands -5% (inactive); under `CC(=O)C1(C(=O)Nc2nccs2)CC(c2ccccc2C(F)(F)F)=NO1` (stereo not drawn), 2.17% (inactive).
Take `CC1(Oc2ccccc2-c2ccno2)CCN(Cc2ccc(-c3ccccc3)o2)C1` (stereo not drawn): the activity was -3.17% (inactive).
Under `COc1ccc(CN2[C@@H](CC(=O)O)c3cc(F)ccc3S2(=O)=O)cc1` stands 1.62% (inactive); under `CCOc1ccc(NC(=O)CSc2ncnc3c2sc2ccccc23)cc1`, 298% (active); under `C=C1C(C(C)C)N(C)C2=NC(c3ccccc3)CC(=O)N12` (stereo not drawn), 0.81% (inactive).
Next, `CC(Sc1nnnn1C)C(=O)NC(=O)NC1CCCCC1` (stereo not drawn): 6.95% (inactive); `O=c1ccc2c(-c3ccccc3S(=O)(=O)O)c3ccc(O)c(O)c3oc-2c1O`: -56.3% (inactive).
Under `C/C=C/C=C/C(=O)OCC(=O)Nc1ccc(Cl)cc1` stands -1.79% (inactive); under `CN1C(=O)c2ccc(C(=O)Nc3ccc(Br)cn3)cc2C1=O`, 73.7% (active).
As to `CC(C)CC(=O)Nc1cc(C(F)(F)F)ccc1N1CCOCC1`, the activity was -4.25% (inactive).
Next, `O=C(O)CCCCC(=O)O`: -0.86% (inactive); `O=C(COc1ncnc2c(Cl)cc(Cl)cc12)N1CCN(S(=O)(=O)c2ccccc2)CC1`: 25.2% (active); `O=C(COc1ccc2ccccc2c1)N1CCN(C(=O)c2cccs2)CC1`: 7.29% (inactive).
Under `O=C(CN1C(=O)/C(=C/c2ccccc2F)Sc2ccccc21)NCc1cccnc1` stands -1.22% (inactive); under `C[C@@H](CN1C2=NC[C@@H](Cc3ccccc3)N2C[C@H]1Cc1ccc(O)cc1)NC(=O)CCC1CCCCC1`, -3.34% (inactive); under `CSc1ccc(-c2c(C#N)c(N)nc3c2c(C)nn3-c2ccccc2)cc1`, 59.1% (active).
Regarding `COc1cccc(N2CCN(CC(=O)N(C)Cc3ccc(F)cc3)CC2)c1`, the activity is -5.17% (inactive).
In the case of `Cc1cccc(OCCC(=O)Nc2cc(S(=O)(=O)N3CCCCC3)ccc2N2CCOCC2)c1`, the activity was -0.99% (inactive).
Consider `Cc1cc(=O)oc2c(C(=O)c3ccccc3)c(OCC(N)=O)ccc12`, for which the activity is 1.4% (inactive).
Consider `COc1ccc(-c2csc3ncnc(Oc4ccc5c(C)cc(=O)oc5c4)c23)cc1`, for which the activity is 3.46% (inactive).
Next, `O=C(CN1CCC(NC(=O)C2CC2)CC1)Nc1ccccc1[N+](=O)[O-]`: -2.64% (inactive).
